The results in this text go back to the supplement of paper PMC8728848.

Shown is part of a subset that was picked to be rich in the strongest signals.

Assay in all cases: glycan array binding signal (z-score within array); higher = stronger binding
What all share (details): glycan notation: IUPAC condensed, linker removed

For experiment [1], the system named is Fuc(a1-2)[GalNAc(a1-3)]Gal(b1-3)GlcNAc(b1-2)Man(a1-3)[Fuc(a1-2)[GalNAc(a1-3)]Gal(b1-3)GlcNAc(b1-2)Man(a1-6)]Man(b1-4)GlcNAc(b1-4)GlcNAc. In a few lines:
(§1)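 From the Consortium for Functional Glycomics database, 3228 arrays were curated, keeping only those whose protein sequence was available. Binding is given as a within-array Z-score averaged across arrays sharing a protein sequence and across linkers. Negative Z-scores can be read as non-binding.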

Experiment [2] deals with Fuc(a1-2)[GalNAc(a1-3)]Gal(b1-3)GlcNAc(b1-2)Man(a1-3)[Fuc(a1-2)[GalNAc(a1-3)]Gal(b1-3)GlcNAc(b1-2)Man(a1-6)]Man(b1-4)GlcNAc(b1-4)[Fuc(a1-6)]GlcNAc. Summed up: as §1
Experiment [3] deals with Fuc(a1-2)[Gal(a1-3)]Gal(b1-4)[Fuc(a1-3)]Glc. Summed up: as §1
For experiment [4], the system named is Fuc(a1-2)[Gal(a1-4)]Gal(b1-4)GlcNAc. In a few lines:
as §1

For experiment [5], the system named is Fuc(a1-2)[GalNAc(a1-3)]Gal(b1-3)GalNAc(b1-3)Gal(a1-4)Gal(b1-4)Glc. Summed up:
as §1

For experiment [6], the system named is Fuc(a1-2)[GalNAc(a1-3)]Gal(b1-3)GlcNAc. In a few lines: as §1
Experiment [7] deals with Fuc(a1-2)[GalNAc(a1-3)]Gal(b1-4)GlcNAc(b1-2)Man(a1-3)[Fuc(a1-2)[GalNAc(a1-3)]Gal(b1-4)GlcNAc(b1-2)Man(a1-6)]Man(b1-4)GlcNAc(b1-4)[Fuc(a1-6)]GlcNAc. Summed up: as §1
Experiment [8] concerns Fuc(a1-2)[Gal(a1-3)]Gal(b1-4)[Fuc(a1-3)]GlcNAc. Summed up:
as §1

The subject of experiment [9] is Fuc(a1-2)[GalNAc(a1-3)]Gal(b1-3)GalNAc(a1-3)[Fuc(a1-2)]Gal(b1-4)GlcNAc. In a few lines: as §1
Experiment [10] relates to Fuc(a1-2)[GalNAc(a1-3)]Gal(b1-4)GlcNAc(b1-2)Man(a1-3)[Fuc(a1-2)[GalNAc(a1-3)]Gal(b1-4)GlcNAc(b1-2)Man(a1-6)]Man(b1-4)GlcNAc(b1-4)GlcNAc. Summed up: as §1

With LcI (Legionella pneumophila), the “glycan array binding signal (z-score)” value in [1] is -0.301; in experiment [2], -0.427.
Take Epa22: the results for the “glycan array binding signal (z-score)” value in [3], in experiment [4] and in [5] were -0.341, 1.84 and -0.54, respectively.
Take GspB (Streptococcus gordonii), Q939N5: the “glycan array binding signal (z-score)” value in [6] was determined as 0.192.
Regarding “AgI/II Vhelical-GFP (Streptococcus mutans)”, the “glycan array binding signal (z-score)” value in experiment [3] is -0.293; in experiment [2], -0.218; in [7] it was -0.212.
In the case of “SiiE (Salmonella typhimurium), A0A0H3NVH0”, the “glycan array binding signal (z-score)” value in [8] is -0.019.
For the substance AgI/IIC123-GFP (Streptococcus mutans), the entries for the “glycan array binding signal (z-score)” value in experiment [8], in [9] and in [7] were -0.047, -0.259 and -0.549, respectively.
Turning to Actinohivin (Actinomycete K97), the “glycan array binding signal (z-score)” value is 0.857 in [2] and -0.143 in experiment [10].
